Here are results for twelve molecules from PubChem BioAssay (NCI).

SMILES strings stand for the structures. This is part of a sample that, as a whole, favours compounds with a hit. Of some 83,000 tested, about 20% had one in any assay.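 Compound tested at a single concentration for 48 hours in 96-well plates; a percent growth value below 10 was scored as active.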 Unmarked numbers belong to inactive results. Calls of active or inactive are those of the source.

Holding throughout (test): NCI-60 one-dose screen, 48 h (100 = growth as untreated, 0 = no growth, -100 = all killed)
What all share (conditions): 10 µM unless noted

The test system of assay [1] is DU-145 prostate.
Assay [2] concerns K-562 leukemia.
Assay [3] has as its system MALME-3M melanoma.
Assay [4] deals with MDA-MB-231 breast.
Assay [5] relates to RXF 393 renal.
Assay [6] deals with SF-268 CNS.
For assay [7], the system named is SF-295 CNS.
Assay [8] relates to SF-539 CNS.
Assay [9] concerns UACC-257 melanoma.
Assay [10] concerns M14 melanoma.
In assay [11] the test system is HCT-15 colon.
In assay [12] the test system is HT29 colon.
Assay [13] deals with SNB-75 CNS.
Assay [14] has as its system SNB-19 CNS.
Assay [15] concerns PC-3 prostate.
The subject of assay [16] is SK-MEL-5 melanoma.
The subject of assay [17] is UACC-62 melanoma.
The subject of assay [18] is LOX IMVI melanoma.
Assay [19] relates to SK-MEL-28 melanoma.

In the case of `CN(C)CCOc1ccc(C(=O)C2[C@H](c3ccc(Cl)cc3)[C@@H](c3ccccc3)NC23C(=O)Nc2ccc(Cl)cc23)cc1` (stereo partly drawn), the growth is -80.3% (active) in assay [1]; -76.1% (active) in assay [2]; -87.8% (active) in assay [3]; -93.6% (active) in assay [4]; -92% (active) in assay [5]; -64% (active) in [6]. Besides, the growth in [7] was -89.3% (active); in assay [8] it was -98.5% (active); in assay [9], -81.2% (active); in assay [10], -90.1% (active); in assay [11] it was -91.5% (active); in assay [12], -93.7% (active). In addition, the growth in [13] was -90.7% (active); in assay [14] it was -96.2% (active); in assay [15], -89.9% (active); in assay [16], -98.2% (active); in [17], -78.3% (active); in assay [18] it was -96.3% (active). Moreover, in assay [19], the growth was -93.4% (active).
Consider `O=C(CSc1nnc(-c2ccc(-c3nc4ccccc4[nH]3)cc2)o1)Nc1ccc(Cl)cc1`, for which the growth is 13.1% in [1]; 10.7% in assay [2]; 29.1% in [3]; -24.9% (active) in [4]; -61.7% (active) in [5]; 38.5% in assay [6]. In addition, the growth in assay [7] is 39%; in assay [8] it was -94.2% (active); in assay [9], 48.9%; in assay [10], -0.25% (active); in assay [11], 19.3%; in assay [12], 26.6%. Moreover, the growth in assay [13] is 62.4%; in assay [14] it was -37.3% (active); in assay [15], 7.32% (active); in [16], 34.1%; in assay [17], 23.9%; in assay [18], -92.4% (active). Besides, the growth in [19] is -85% (active).
As to `c1n[nH]cc1-c1nc2ccc3[nH]ncc3c2c2c1CC1(CC2)COC1`, the growth in assay [1] was 62.7%; in assay [2], 33.9%; in assay [3], 29%; in [4] it was 69.5%; in [5], -2.43% (active); in assay [6], 63.6%. Also, the growth in assay [7] was 104%; in [8] it was 26.6%; in assay [9] it was 66.4%; in assay [10] it was 31.9%; in assay [11], 70.5%; in assay [12], 52.1%. For the same molecule, the growth is -5.96% (active) in assay [13]; 47.4% in assay [14]; 53% in assay [15]; 44.7% in [16]; 18.7% in [17]; 38.5% in [18]. In addition, the growth in assay [19] was 44.5%.
`C=CC[n+]1cccc2c3ccccc3ccc21`: the growth in assay [1] is 58.4%; in assay [2] it was 27.8%; in assay [3], 2.38% (active); in [4], 77.6%; in assay [5], 69.7%; in assay [6] it was 22.7%. Also, the growth is 21.4% in assay [7]; 66.6% in [8]; 20.9% in assay [9]; 65.9% in assay [10]; 94.7% in assay [11]; 47.3% in assay [12]. The growth is 49.8% in [13]; 26.5% in assay [14]; 43.7% in assay [15]; -39.8% (active) in [16]; 61% in assay [17]; 61.8% in assay [18]. For the same molecule, the growth in [19] was 69%.
`S=C(Nc1ccccc1)Nc1ccc(OCc2nc3ccc(Cl)cc3[nH]2)cc1`: the growth in assay [1] was 96.4%; in [2], 30.9%; in assay [3], 92.4%; in [4] it was 80%; in assay [5] it was 85.1%; in assay [6], 92.1%. Further, the growth in [7] was 93.7%; in [8] it was 88.8%; in assay [9], 105%; in assay [10], 85%; in assay [11], 67.9%; in [12] it was 105%. In addition, the growth in assay [13] is 89.4%; in assay [14] it was 89.1%; in assay [15] it was 77.8%; in assay [16], 82.8%; in assay [17], 77.3%; in assay [18], 36.3%. Also, the growth in [19] is 87.9%.
For the molecule `COc1c2c(cc3c1C(CCc1ccccc1)N(C)CC3)OCO2` (stereo not drawn), the growth in assay [1] was 23.2%; in [2], 6.06% (active); in assay [3], -65.8% (active); in [4], -11.7% (active); in assay [5], -12.1% (active); in assay [6], 23.2%. The growth in assay [7] is -70.1% (active); in assay [8], -40.2% (active); in assay [9], 16.6%; in assay [10], -26.4% (active); in [11] it was 9.64% (active); in [12], -13.3% (active). In addition, the growth in assay [13] is -1.4% (active); in assay [14] it was 8.54% (active); in [15], 12.7%; in [16] it was -98.2% (active); in [17], -24% (active); in assay [18], -92% (active). For the same molecule, in assay [19], the growth is -5.44% (active).
Regarding `O=C(N/N=C/c1ccc(Cl)cc1)c1ccc(OCc2nc3ccc(Cl)cc3[nH]2)cc1`, the growth in assay [1] is -36.1% (active); in [2], 14.6%; in assay [3] it was 37.5%; in [4], 6.26% (active); in assay [5], -10% (active); in assay [6], 82.1%. Further, the growth in assay [7] is 13.8%; in [8] it was 67.6%; in assay [9] it was 24.8%; in [10] it was -14.1% (active); in [11], -47.1% (active); in [12] it was -55.7% (active). Further, the growth in assay [13] is 53.9%; in assay [14], 35%; in assay [15] it was -10.1% (active); in assay [16], 52.2%; in [17], 47.5%; in assay [18], -81% (active). For the same molecule, in assay [19], the growth is 41%.
Take `COc1ccc2[nH]c(=O)c(CSc3ccccc3Nc3nccc(-c4ccc5c(c4)OCO5)n3)cc2c1`: the growth in [1] was 78.4%; in [2], 52.7%; in assay [3], 99.4%; in assay [4], 93.7%; in assay [5], 79.7%; in [6], 73.4%. The growth is 104% in [7]; 95% in assay [8]; 96.6% in [9]; 91.5% in [10]; 74.3% in assay [11]; 75.2% in assay [12]. For the same molecule, the growth in [13] was 71.8%; in assay [14] it was 81.6%; in [15], 68.1%; in assay [16] it was 58.9%; in assay [17] it was 79.2%; in [18], 89.6%. The growth in [19] is 95.9%.
`COc1cccc(NC(=O)c2ccc(NC(=O)CCl)s2)c1`: the growth is 88.1% in [1]; 4.03% (active) in assay [2]; 45.5% in assay [3]; -26.5% (active) in [4]; 56.9% in assay [5]; 45.7% in assay [6]. Further, the growth in assay [7] was 65.4%; in assay [8], 38.4%; in [9], 27.7%; in [10], 14.2%; in assay [11], -29.7% (active); in [12], -7.55% (active). In addition, the growth in [13] is 74.6%; in assay [14], 73.8%; in assay [15], -12.4% (active); in assay [16] it was 32.1%; in [17], -19.4% (active); in [18], -94.9% (active). Moreover, in assay [19], the growth was 51%.
Consider `NS(=O)(=O)c1ccc(Nc2nc(N/N=C/c3cc(Br)c(O)c(Br)c3)nc(Nc3ccccc3)n2)cc1`, for which the growth in assay [1] was 50.6%; in assay [2], 14.3%; in assay [3] it was 42%; in [4], -0.169% (active); in [5], 54%; in assay [6] it was 21%. The growth is 43.8% in assay [7]; -25.8% (active) in assay [8]; 97.4% in assay [9]; 59.4% in assay [10]; 80.5% in assay [11]; 32.1% in assay [12]. The growth in assay [13] was 25.7%; in assay [14] it was 14.9%; in [15] it was 57.7%; in [16] it was -26.6% (active); in [17] it was -26.6% (active); in [18], -23.5% (active). Further, in assay [19], the growth is 34.4%.
As for `CC(C)(C)OC(=O)N1C/C(=C\c2ccc(F)cc2)C(=O)/C(=C/c2ccc(F)cc2)C1`, the growth in [1] is 9.97% (active); in assay [2], 9.9% (active); in assay [3], -75.5% (active); in [4] it was -54.4% (active); in [5], -88.1% (active); in assay [6], -46.1% (active). Besides, the growth in assay [7] is -75.1% (active); in assay [8], -98.3% (active); in [9], -42.1% (active); in assay [10], -71.5% (active); in assay [11], -61% (active); in assay [12] it was -87.2% (active). Also, the growth in [13] was 13.2%; in [14], -89.6% (active); in [15] it was -31.1% (active); in assay [16] it was -92.3% (active); in assay [17] it was -96.1% (active); in assay [18], -100% (active). In [19], the growth is -95.9% (active).
For `O=C(NN1C(=O)/C(=C/C=C/c2ccc([N+](=O)[O-])o2)SC1=S)c1ccc([N+](=O)[O-])cc1`, the growth in assay [1] is -100% (active); in assay [2], 4.2% (active); in assay [3], -91.3% (active); in assay [4], -99.7% (active); in assay [5], -88.6% (active); in assay [6], -82.3% (active). Also, the growth in [7] was -97.5% (active); in assay [8], -100% (active); in assay [9] it was -82.2% (active); in assay [10], -82.5% (active); in assay [11], -85.4% (active); in assay [12], -80.3% (active). Further, the growth in assay [13] was -91.1% (active); in assay [14], -100% (active); in [15] it was -72.5% (active); in assay [16], -100% (active); in assay [17], -99.6% (active); in assay [18], -97.1% (active). In addition, the growth in [19] is -99% (active).
